# According to PMC7862700, “An all-to-all approach to the identification of sequence-specific readers for epigenetic DNA modifications on cytosine”:
# What was measured:
# Test in all cases: DAPPL (digital affinity profiling via proximity ligation, sequencing); 10 mM Tris-HCl pH 7.5, 50 mM NaCl, 1 mM DTT, 4% glycerol, room temperature, 30 min; GST-TFs on glutathione beads, 16-mer random dsDNA library, 0.1% formaldehyde crosslink after washing; high values mean tight binding
# Details in all cases: protein: recombinant; tags: N-terminal GST; dsDNA, one strand shown
# FLI1 = biological target: T1, FLI1 (Homo sapiens, UniProt Q01543 1-452)
# T1 sequence: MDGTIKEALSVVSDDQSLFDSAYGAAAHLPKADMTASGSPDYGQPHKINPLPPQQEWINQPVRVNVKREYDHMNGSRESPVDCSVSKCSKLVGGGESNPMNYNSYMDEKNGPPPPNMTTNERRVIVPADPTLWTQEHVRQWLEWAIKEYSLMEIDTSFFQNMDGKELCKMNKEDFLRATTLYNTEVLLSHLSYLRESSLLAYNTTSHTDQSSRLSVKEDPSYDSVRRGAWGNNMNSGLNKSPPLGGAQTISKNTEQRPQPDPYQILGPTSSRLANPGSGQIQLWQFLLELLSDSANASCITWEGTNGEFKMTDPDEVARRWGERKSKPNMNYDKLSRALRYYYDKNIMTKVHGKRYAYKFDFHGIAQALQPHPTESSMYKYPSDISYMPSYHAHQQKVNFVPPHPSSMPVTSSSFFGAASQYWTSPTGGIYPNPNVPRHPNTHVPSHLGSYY
# In short: (§1)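 Binding signal is defined as a hexamer's read frequency for one factor over its frequency for the tag-only sample. To obtain reads, GST-fused human transcription factors were expressed in yeast, captured on glutathione beads, barcoded with DNA and pooled with that sample. Pools met 200 nmole of a 16-mer random double-stranded DNA library in Tris/NaCl/DTT/glycerol buffer for 30 min at room temperature before washing, 0.1% formaldehyde crosslinking, proximity ligation (BsaI/T4 ligase, 1 h, 37 °C), PCR and Illumina NextSeq500 sequencing.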
# GABPA = biological target: T2, GABPA (Homo sapiens, UniProt Q06546 1-454)
# T2 sequence: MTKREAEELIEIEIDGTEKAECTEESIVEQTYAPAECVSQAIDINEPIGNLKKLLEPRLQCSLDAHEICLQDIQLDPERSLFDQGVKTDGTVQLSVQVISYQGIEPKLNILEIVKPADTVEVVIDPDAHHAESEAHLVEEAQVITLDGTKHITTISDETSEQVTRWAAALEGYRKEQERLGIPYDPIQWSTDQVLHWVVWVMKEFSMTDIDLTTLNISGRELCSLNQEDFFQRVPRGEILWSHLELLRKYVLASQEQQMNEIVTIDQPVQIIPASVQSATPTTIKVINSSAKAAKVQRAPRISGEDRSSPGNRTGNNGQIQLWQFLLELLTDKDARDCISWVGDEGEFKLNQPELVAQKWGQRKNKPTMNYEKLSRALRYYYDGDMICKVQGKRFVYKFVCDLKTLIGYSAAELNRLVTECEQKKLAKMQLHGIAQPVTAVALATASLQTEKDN
# In short: as §1
# ERG = biological target: T3, ERG (Homo sapiens, UniProt P11308 1-479)
# T3 sequence: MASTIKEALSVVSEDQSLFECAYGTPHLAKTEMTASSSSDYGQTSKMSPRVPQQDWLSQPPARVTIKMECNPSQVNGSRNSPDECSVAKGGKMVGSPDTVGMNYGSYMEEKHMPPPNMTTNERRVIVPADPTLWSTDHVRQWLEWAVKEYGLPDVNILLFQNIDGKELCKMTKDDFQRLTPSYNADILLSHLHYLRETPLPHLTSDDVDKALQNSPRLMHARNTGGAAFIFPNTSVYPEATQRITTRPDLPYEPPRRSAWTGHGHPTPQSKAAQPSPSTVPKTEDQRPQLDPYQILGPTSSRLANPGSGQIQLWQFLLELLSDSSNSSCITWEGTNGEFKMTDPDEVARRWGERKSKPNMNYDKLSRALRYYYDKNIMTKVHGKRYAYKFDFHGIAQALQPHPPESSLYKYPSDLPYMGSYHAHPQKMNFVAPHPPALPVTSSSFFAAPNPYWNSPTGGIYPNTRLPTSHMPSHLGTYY
# In short: as §1
# ELF1 = ELF1 (Homo sapiens, UniProt P32519 1-619)
# In short: as §1
# EHF = biological target: T4, EHF (Homo sapiens, UniProt Q9NZC4 1-300)
# T4 sequence: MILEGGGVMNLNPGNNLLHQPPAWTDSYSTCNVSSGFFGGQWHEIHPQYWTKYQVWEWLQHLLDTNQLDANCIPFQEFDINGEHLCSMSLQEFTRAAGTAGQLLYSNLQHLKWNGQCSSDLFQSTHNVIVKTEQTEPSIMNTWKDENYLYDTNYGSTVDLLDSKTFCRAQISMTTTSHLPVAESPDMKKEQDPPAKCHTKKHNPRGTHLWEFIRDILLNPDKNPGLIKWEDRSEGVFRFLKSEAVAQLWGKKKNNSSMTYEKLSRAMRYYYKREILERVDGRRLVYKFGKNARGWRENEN
# In short: as §1
# SPI1 = SPI1 (Homo sapiens, UniProt P17947 1-270)
# In short: as §1
# SPIB = SPIB (Homo sapiens, UniProt Q01892 1-262)
# In short: as §1
# ELK3 = biological target: T5, ELK3 (Homo sapiens, UniProt P41970 1-407)
# T5 sequence: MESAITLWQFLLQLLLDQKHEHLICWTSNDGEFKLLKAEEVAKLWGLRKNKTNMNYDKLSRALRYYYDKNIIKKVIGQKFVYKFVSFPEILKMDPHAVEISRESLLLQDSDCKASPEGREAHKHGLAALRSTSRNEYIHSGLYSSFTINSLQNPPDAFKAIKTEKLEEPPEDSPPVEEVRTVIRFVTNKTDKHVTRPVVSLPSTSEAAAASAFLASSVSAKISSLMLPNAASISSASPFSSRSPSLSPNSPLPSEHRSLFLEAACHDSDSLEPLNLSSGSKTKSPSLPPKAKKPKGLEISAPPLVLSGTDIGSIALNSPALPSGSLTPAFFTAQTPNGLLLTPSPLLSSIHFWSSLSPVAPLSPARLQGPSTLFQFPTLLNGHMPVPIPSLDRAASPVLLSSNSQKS
# In short: as §1
# FEV = biological target: T6, FEV (Homo sapiens, UniProt Q99581 1-238)
# T6 sequence: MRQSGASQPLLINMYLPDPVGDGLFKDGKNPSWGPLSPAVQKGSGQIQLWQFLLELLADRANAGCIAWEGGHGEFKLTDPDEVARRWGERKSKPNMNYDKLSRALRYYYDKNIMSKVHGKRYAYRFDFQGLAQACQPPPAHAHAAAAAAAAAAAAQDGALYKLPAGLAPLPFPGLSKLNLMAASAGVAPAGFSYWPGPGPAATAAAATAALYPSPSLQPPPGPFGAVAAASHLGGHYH
# In short: as §1
# ETV5 = ETV5 (Homo sapiens, UniProt P41161 1-510)
# In short: as §1
# SPIC = biological target: T7, SPIC (Homo sapiens, UniProt Q8N5J4 1-248)
# T7 sequence: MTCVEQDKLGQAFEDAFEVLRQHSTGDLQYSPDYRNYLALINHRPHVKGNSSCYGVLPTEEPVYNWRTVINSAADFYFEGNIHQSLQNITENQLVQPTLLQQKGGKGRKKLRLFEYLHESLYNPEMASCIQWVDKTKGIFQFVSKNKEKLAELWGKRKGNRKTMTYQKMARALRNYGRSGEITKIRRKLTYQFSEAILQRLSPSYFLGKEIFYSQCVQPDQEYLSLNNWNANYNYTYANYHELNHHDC
# In short: as §1
# ELF4 = ELF4 (Homo sapiens, UniProt Q99607 1-663)
# In short: as §1
# ETV1 = ETV1 (Homo sapiens, UniProt P50549 1-477)
# In short: as §1
# ERF = biological target: T8, ERF (Homo sapiens, UniProt P50548 1-548)
# T8 sequence: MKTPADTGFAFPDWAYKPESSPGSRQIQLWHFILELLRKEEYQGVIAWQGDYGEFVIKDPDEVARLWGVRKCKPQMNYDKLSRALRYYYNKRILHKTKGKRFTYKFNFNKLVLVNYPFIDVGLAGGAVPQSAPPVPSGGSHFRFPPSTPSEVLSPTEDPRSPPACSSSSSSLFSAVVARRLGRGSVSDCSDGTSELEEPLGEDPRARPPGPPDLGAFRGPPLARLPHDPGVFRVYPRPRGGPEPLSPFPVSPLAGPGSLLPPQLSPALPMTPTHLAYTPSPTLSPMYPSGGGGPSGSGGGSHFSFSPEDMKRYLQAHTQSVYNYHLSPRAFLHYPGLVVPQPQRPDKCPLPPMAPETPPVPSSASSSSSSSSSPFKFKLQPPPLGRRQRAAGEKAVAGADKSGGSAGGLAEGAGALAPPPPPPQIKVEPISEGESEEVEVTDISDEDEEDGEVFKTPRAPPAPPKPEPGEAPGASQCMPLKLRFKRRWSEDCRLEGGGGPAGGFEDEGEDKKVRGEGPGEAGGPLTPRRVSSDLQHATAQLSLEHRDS
# In short: as §1
# ETV3L = biological target: T9, ETV3L (Homo sapiens, UniProt Q6ZN32 1-361)
# T9 sequence: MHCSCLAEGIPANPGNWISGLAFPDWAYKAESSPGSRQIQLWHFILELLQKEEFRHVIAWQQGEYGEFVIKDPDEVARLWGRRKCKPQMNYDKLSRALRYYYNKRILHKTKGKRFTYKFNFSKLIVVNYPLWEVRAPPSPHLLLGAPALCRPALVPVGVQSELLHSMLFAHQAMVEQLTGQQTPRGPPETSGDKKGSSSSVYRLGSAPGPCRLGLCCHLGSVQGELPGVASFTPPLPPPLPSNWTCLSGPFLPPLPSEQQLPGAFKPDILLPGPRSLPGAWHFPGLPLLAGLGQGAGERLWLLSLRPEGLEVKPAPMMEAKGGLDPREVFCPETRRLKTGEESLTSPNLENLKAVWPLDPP
# In short: as §1
# ETS2 = biological target: T10, ETS2 (Homo sapiens, UniProt P15036 1-469)
# T10 sequence: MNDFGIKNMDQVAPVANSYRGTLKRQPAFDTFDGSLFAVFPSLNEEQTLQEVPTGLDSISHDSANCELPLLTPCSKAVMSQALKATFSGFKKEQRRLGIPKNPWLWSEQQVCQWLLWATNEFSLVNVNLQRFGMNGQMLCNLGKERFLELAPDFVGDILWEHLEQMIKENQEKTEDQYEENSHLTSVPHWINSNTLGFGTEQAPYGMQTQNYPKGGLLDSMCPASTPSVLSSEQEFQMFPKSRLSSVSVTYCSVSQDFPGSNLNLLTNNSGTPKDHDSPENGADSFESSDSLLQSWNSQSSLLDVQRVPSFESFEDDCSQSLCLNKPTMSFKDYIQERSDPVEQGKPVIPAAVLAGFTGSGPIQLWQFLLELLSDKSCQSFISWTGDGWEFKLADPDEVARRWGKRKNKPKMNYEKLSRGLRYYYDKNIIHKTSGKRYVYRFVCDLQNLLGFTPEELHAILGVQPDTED
# In short: as §1
# SPDEF = biological target: T11, SPDEF (Homo sapiens, UniProt O95238 1-335)
# T11 sequence: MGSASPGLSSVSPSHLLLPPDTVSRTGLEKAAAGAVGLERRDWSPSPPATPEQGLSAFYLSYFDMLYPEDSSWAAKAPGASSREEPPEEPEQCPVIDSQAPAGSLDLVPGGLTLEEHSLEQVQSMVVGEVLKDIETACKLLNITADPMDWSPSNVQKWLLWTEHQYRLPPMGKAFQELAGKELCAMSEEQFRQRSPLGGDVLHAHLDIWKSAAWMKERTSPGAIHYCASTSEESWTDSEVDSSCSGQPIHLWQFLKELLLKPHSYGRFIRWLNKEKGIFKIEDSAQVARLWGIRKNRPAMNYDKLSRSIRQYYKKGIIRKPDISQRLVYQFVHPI
# In short: as §1
# ETV3 = biological target: T12, ETV3 (Homo sapiens, UniProt P41162-2 1-143)
# T12 sequence: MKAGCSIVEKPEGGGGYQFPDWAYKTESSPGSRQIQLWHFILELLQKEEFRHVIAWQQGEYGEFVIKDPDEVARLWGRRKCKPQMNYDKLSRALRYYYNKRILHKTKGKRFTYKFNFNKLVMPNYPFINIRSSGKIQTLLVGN
# In short: as §1
# ETV6 = ETV6 (Homo sapiens, UniProt P41212 1-452)
# In short: as §1
# Sequence of ETV5 (P41161 whole entry): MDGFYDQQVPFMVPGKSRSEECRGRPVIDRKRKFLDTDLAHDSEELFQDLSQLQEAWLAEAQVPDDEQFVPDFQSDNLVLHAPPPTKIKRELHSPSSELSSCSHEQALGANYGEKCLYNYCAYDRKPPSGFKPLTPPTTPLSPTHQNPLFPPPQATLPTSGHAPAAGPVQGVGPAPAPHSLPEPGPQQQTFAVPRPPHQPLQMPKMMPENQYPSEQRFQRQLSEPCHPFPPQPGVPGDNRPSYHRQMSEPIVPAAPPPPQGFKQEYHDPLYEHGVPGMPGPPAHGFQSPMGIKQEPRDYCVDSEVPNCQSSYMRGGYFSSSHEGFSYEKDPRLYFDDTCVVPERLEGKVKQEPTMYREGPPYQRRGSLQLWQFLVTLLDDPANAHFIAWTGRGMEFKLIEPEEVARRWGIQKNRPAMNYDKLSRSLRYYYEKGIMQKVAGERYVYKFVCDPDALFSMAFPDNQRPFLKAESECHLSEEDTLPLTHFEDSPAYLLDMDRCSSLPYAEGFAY
# Sequence of ELF1 (P32519 whole entry): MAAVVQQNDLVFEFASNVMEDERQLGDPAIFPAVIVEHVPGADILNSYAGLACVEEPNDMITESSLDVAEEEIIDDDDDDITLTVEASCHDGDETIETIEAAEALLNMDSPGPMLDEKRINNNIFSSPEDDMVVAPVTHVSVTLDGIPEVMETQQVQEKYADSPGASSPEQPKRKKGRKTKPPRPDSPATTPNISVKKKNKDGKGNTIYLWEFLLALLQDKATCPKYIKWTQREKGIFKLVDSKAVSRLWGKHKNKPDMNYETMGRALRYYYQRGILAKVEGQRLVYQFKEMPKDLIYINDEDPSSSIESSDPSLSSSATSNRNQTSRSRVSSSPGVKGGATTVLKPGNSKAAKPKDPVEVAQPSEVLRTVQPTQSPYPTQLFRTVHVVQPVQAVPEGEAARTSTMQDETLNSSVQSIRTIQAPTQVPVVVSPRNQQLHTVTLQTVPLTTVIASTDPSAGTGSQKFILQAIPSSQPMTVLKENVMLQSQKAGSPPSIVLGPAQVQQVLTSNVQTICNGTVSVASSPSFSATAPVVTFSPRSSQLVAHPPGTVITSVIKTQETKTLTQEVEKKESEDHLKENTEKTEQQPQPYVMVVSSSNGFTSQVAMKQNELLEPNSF
# Sequence of SPIB (Q01892 whole entry): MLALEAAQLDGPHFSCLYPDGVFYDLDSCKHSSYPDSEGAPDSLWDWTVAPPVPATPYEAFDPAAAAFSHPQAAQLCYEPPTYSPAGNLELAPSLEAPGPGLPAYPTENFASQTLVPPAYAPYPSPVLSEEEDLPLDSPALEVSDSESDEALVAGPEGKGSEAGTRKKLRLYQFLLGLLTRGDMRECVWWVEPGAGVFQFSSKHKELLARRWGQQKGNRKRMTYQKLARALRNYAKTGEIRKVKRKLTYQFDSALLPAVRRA
# Sequence of ELF4 (Q99607 whole entry): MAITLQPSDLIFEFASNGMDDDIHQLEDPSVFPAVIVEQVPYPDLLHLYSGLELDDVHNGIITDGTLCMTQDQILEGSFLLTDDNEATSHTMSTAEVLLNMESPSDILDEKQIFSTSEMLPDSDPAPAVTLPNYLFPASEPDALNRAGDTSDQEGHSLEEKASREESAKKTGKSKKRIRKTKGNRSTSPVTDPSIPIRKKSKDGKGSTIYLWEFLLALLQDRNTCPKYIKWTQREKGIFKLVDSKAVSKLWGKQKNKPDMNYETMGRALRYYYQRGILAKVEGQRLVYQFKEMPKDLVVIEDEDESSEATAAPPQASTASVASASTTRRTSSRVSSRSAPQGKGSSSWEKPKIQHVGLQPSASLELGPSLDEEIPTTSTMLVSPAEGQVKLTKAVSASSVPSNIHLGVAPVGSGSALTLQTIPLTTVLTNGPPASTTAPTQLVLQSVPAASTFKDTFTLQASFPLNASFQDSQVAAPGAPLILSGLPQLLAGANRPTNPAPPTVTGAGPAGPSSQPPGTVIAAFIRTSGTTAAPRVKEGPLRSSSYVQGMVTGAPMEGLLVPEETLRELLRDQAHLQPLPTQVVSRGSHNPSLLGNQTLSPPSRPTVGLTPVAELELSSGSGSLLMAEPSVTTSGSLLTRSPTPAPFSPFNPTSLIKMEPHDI
# Sequence of ETV1 (P50549 whole entry): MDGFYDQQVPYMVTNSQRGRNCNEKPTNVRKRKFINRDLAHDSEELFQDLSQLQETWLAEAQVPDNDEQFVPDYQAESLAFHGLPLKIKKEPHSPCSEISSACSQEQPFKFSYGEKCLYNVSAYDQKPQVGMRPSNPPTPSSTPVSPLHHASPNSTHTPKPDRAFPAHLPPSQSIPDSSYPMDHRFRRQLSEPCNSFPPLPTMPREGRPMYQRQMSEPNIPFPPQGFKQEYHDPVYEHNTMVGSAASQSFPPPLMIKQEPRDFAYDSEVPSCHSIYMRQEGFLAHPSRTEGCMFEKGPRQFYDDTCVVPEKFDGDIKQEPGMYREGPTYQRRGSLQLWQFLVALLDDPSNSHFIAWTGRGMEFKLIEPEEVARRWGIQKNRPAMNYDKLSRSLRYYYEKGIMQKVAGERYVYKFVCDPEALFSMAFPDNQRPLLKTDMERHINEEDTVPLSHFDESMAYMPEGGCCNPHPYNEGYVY
# Sequence of ETV6 (P41212 whole entry): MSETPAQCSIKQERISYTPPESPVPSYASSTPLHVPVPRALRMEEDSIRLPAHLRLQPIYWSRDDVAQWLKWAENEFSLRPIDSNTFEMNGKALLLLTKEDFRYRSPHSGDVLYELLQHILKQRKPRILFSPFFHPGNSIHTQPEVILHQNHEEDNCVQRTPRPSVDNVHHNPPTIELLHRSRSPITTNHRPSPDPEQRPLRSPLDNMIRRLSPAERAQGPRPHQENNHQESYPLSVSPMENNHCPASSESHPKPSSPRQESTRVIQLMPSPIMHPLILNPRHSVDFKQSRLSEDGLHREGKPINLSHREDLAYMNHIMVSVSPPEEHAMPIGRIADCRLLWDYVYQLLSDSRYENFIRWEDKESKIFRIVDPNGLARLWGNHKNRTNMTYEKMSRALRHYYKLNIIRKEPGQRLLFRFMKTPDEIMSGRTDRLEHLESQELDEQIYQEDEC
sequence,measurement,setting,value
GTCCTG,binding signal,FLI1,"1.09 fold enrichment (6-mer frequency, TF over GST control)"
same,binding signal,GABPA,"1.05 fold enrichment (6-mer frequency, TF over GST control)"
same,binding signal,ERG,"1.17 fold enrichment (6-mer frequency, TF over GST control)"
same,binding signal,ELF1,"1.15 fold enrichment (6-mer frequency, TF over GST control)"
same,binding signal,EHF,"1.09 fold enrichment (6-mer frequency, TF over GST control)"
same,binding signal,SPI1,"1.16 fold enrichment (6-mer frequency, TF over GST control)"
same,binding signal,SPIB,"1.15 fold enrichment (6-mer frequency, TF over GST control)"
same,binding signal,ELK3,"1.05 fold enrichment (6-mer frequency, TF over GST control)"
same,binding signal,FEV,"1.1 fold enrichment (6-mer frequency, TF over GST control)"
same,binding signal,ETV5,"1.08 fold enrichment (6-mer frequency, TF over GST control)"
same,binding signal,SPIC,"1.3 fold enrichment (6-mer frequency, TF over GST control)"
same,binding signal,ELF4,"1.09 fold enrichment (6-mer frequency, TF over GST control)"
same,binding signal,ETV1,"1.17 fold enrichment (6-mer frequency, TF over GST control)"
same,binding signal,ERF,"1.08 fold enrichment (6-mer frequency, TF over GST control)"
same,binding signal,ETV3L,"1.19 fold enrichment (6-mer frequency, TF over GST control)"
same,binding signal,ETS2,"1.02 fold enrichment (6-mer frequency, TF over GST control)"
same,binding signal,SPDEF,"1.34 fold enrichment (6-mer frequency, TF over GST control)"
same,binding signal,ETV3,"1.2 fold enrichment (6-mer frequency, TF over GST control)"
same,binding signal,ETV6,"1.16 fold enrichment (6-mer frequency, TF over GST control)"
